In the library only some 21% were active in any assay of this set; here they are far more common.
Cycloheximide cs: affects cycloheximide protein synthesis inhibition readout, counter-screen; 300,000 compounds, 12% hits; max response, %; cell reporter, cycloheximide protein synthesis inhibition counterscreen; AID 2314; in the data active = max response mostly above about 13%, no sharp cut-off; inactive = mostly below about 14%; also: read at 38.3 µM for the half of the compounds with a filed dose; 0% is about no effect
Pf growth 96h: P. falciparum growth inhibition at 96 hours. P. falciparum luciferase reporter growth, 96 h. Potency, µM (series often up to 28.7 µM), for inactives: at the top dose activity change, negative = inhibition, hits mostly inhibitors. 320,000 compounds, 6.9% hits. AID 504834; also: potency is read from the fitted curve at half-maximal effect; % is scaled to controls: 0 for no effect and ±100 for the full control effect
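Two-generation exposure (96 h) targets delayed-death phenotype. Reporter parasites carrying integrated firefly luciferase, in red cells at 2% hematocrit and 0.05% parasitemia final, kept at 37 C, 5% CO2; luminescence loss indicates inhibition.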
Shiga inhibitor: inhibitors of Shiga toxin in Vero cells. Vero cells, Shiga toxin protein synthesis inhibition reporter. inhibition, % at 38.7 µM. 290,000 compounds, 9.2% hits; in the data active = inhibition mostly above about 28%, no sharp cut-off; inactive = mostly below about 43%; also: 0% is about no effect
Pf growth 48h: inhibits P. falciparum growth in the first generation, 48 h; AID 504832; P. falciparum luciferase growth in erythrocytes, 48 h; 310,000 compounds, 5.9% hits; Potency, µM (top dose mostly 28.7 µM), for inactives: top-dose activity change, negative = inhibition, most hits filed as inhibitors; also: potency is read from the fitted curve at half-maximal effect; % is scaled to controls: 0 for no effect and ±100 for the full control effect
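Luciferase-expressing parasites in RBCs, 2% Hct / 0.1% parasitemia final; RPMI 1640 + 0.5% Albumax; 37 C, 5% CO2, one generation; luminescence read-out, lower signal = inhibition.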
HCV inhibitor: blocks hepatitis C virus. Huh7.5.1 HCVcc-Cre infection, luciferase reporter, 44 h. Potency, µM (top dose mostly 41.8 µM), for the others: at the highest dose activity change, negative = inhibition, usual class: inhibitors. 340,000 compounds, 3.4% hits. AID 651820; also: potency is read from the fitted curve at half-maximal effect; % is scaled to controls: 0 for no effect and ±100 for the full control effect
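Infectious HCV cell culture screen: compound-treated cells (1,000/well, pre-plated 4 h) are infected with HCVcc-Cre at roughly 0.5 moi and grown 44 h. Infection is quantified by luciferase signal after 15 min substrate incubation at room temperature.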
HCMV inh: inhibitors of human cytomegalovirus. activity change, negative = inhibition, % at 57.5 µM. AID 1259415. HFF cells, HCMV-luciferase reporter, 72 h; stronger effect = lower value. 410,000 compounds, 4.5% hits; in the data active = activity change below about -60%; inconclusive = no clear call, values can overlap the other calls; inactive = above about -39%; also: % is scaled to controls: 0 for no effect and ±100 for the full control effect
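HFF cells seeded 16 h at 37C, treated with compounds, infected with luciferase-reporter HCMV at MOI 1 PFU/cell; luciferase read at 72 h post infection, normalized to buffer-only and Salinomycin controls.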
Active calls of the source: *; ? = inconclusive; . = no result shown; + = active, no number; ! = repeats disagree; [ ] = dose if it differs, or a comment. Unless noted, calls follow the shape of the dose curve; as a rule, active = well fitted inhibition curve with a large enough effect; inconclusive = small, poorly fitted or top-dose-only effect, or another doubt; inactive = no such curve, though single readings can be large or run the other way.

SMILES	Cycloheximide cs	Pf growth 96h	Shiga inhibitor	Pf growth 48h	HCV inhibitor	HCMV inh
O=S(=O)(N/N=C/c1cccc(OC2CSC2)c1)c1ccccc1	-0.5	53.7%	-4.4	11.9%	5.1%	15.6
COc1ccc(C2=NOC(Cn3c(Cc4ccc(Cl)cc4)nc4c3c(=O)n(C)c(=O)n4C)C2)cc1 (stereo not given)	-1.8	13.1µM*	3.9	-8.6%	1.41µM*	-9.3
CC(C)C(NC(=O)c1ccc2c(c1)OCO2)C(=O)N/N=C/c1cccs1 (stereo not given)	-6.2	?	-10.7	1.0%	-2.0%	13.5
Cc1ccc(-c2nnc(Nc3cccc(O)c3)c3ccccc23)cc1S(=O)(=O)NCCO	1.7	?	-6.0	?	1.5%	?
O=C(Oc1ccc2c(c1)OCC2=O)c1ccccc1	44.5*	.	+	-2.2%	5.9%	-38.6
O=C(O)C1(Nc2ccc([N+](=O)[O-])cc2[N+](=O)[O-])CCCC1	.	.	.	.	22.8%	20.5
Oc1ccc(Cn2ccnc2)c2cccnc12	-1.5	17.9%	-6.4	3.7µM*	?	-10.6
CCOC(=O)CSc1nnc2n(-c3ccccc3)c(=O)c3c4c(sc3n12)COC(C(C)C)C4 (stereo not given)	.	.	.	.	.	4.5
COc1ccc(N(CC(=O)N2CCN(c3ccc(Cl)cc3)CC2)S(=O)(=O)c2c(C)n[nH]c2C)cc1	-4.4	-71.1%	26.0	?	?	-72.7*
C=CCC1C=CCC(CC=C)N1C(=O)c1ccccc1[N+](=O)[O-] (stereo not given)	-4.4	?	-2.7	?	17.8µM*	-23.7
CCCCNC(=O)C1(C)CCN1C(=O)c1ccc2c(c1)CCO2 (stereo not given)	.	.	.	.	.	17.6
Cc1cccc(N2CCN(C(=O)c3cccn3-c3nnc(N4CCCCC4)s3)CC2)c1C	.	.	.	.	.	0.0
Cc1ccccc1C(=O)NC1CCN(Cc2nnnn2CCc2ccccc2)CC1	-1.3	?	-6.0	-18.0%	20.3%	-9.9
COc1cccc(C(=O)O/N=C(\N)c2ccc(C)cc2)c1	57.1*	34.5%	83.4*	?	-4.6%	117.4
OCC1OC(c2ccc(OCc3ccccc3)cc2OCc2ccccc2)C(O)C1O (stereo not given)	.	.	.	.	.	-18.5
Cc1ccc(OCC(=O)Nc2ccc3nc(SCC(=O)N(C)c4ccccc4)sc3c2)cc1	.	.	.	.	.	-28.4
CCOC(=O)c1sc(NC(=O)c2ccc(OC(C)=O)cc2)nc1C	20.6*	?	55.7*	36.1%	?	-81.9*
O=C(O)c1ccc(/C=N/NC(=O)C(O)(c2ccccc2)c2ccccc2)cc1	-2.6	-9.5%	-8.8	16.1%	15.2%	18.7
COc1ccc(/C=N/NC(=O)c2ccc3c(c2)OCO3)c(C(=O)O)c1OC	11.2*	-13.2%	24.5	14.9%	-29.4%	25.4
CC(C)(C)C1(O)CC(C(F)(F)F)=NN1C(=O)CCc1ccccc1 (stereo not given)	-4.6	-11.0%	2.0	12.6%	19.4%	-36.5
Cc1c(Cl)c([N+](=O)[O-])nn1CC(=O)NCc1ccco1	-5.5	1.47µM*	-21.9	12.5%	11.9%	10.9
Cc1oc(-c2cccc(Cl)c2)nc1CS(=O)(=O)CC(=O)NCc1ccccc1Cl	.	.	.	.	.	-10.2
O=C(CCCOc1ccccc1)Nc1ccc(Cl)c(S(=O)(=O)N2CCOCC2)c1	.	.	.	.	7.08µM*	-73.4*
COc1ccccc1Nc1c2c(nc3ccccc13)CCC2	-6.3	?	-6.3	8.28µM*	?	-68.5*
COc1ccc(NC(=O)NC2CCCc3ccccc32)cc1OC (stereo not given)	33.5*	-22.5%	31.0*	137.3%	?	-40.0
COc1cc2c(cc1OC)C1(CCCC1)CNC2c1cccc([N+](=O)[O-])c1 (stereo not given)	-13.1	3.29µM*	-25.8	?	1.1%	-37.6
CC(C)C[C@H](NC(=O)c1nc[nH]c1C(=O)NCc1ccccc1)C(=O)OCc1ccccc1	-2.0	-25.0%	-12.7	?	-6.4%	-29.0
O=C(Nc1c(Cl)cccc1Cl)c1cccc2c1C(=O)N(C1CCCCC1)C2	.	.	.	.	.	1.2
FC(F)(F)c1cc(-c2ccccc2)nc(NCc2cccnc2)n1	-3.1	?	-13.7	3.7µM*	?	41.3
Cc1ccc(NC(=O)CN(C)C(=O)c2ccc3[nH]c4c(c3c2)CC(C)CC4)cc1 (stereo not given)	.	-18.1%	.	-29.1%	?	-29.5

Bioassay records: PubChem BioAssay, National Center for Advancing Translational Sciences (NCATS)
